Assay outcomes from PubChem BioAssay.
VDR inhibitor: vitamin D3 receptor (human) inhibition. P11473. VDR-SRC2-3 peptide fluorescence polarization, 2 h. Potency, µM, without a hit: max response, negative = inhibition, hits mostly inhibitors. actives 0.93% (n = 400,000). AID 504847
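FP read-out; VDR + SRC2-3 coactivator peptide; 23 nl compound by pintool; 2 h RT incubation; reagents held at 4 deg C, protected from light.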
Sfp inh: blocks B. subtilis Sfp PPTase activity; Q9F4F7; AID 1490; Biochemical Sfp PPTase activity, qHTS; Potency, µM, without a hit: largest response in the series, negative = inhibition, usual class: inhibitors; actives 3.5% (n = 310,000);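 further: the enzyme is Sfp with the accession as filed and its product quenches rhodamine fluorescence; 0% = enzyme reaction without inhibitor and -100% = no enzyme wells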
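Fluorescence-quenching assay: 15 nM Sfp-PPTase preincubated 15 min at room temperature with compound, then 5 uM rhodamine-CoA and 12.5 uM BHQ-2-labelled YbbR peptide added. Fluorescence (ex 525/em 598 nm) read at start and after 30 min; difference gives rate.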
GLS inhibitor: glutaminase GLS (human) inhibition. O94925. GLS enzymatic activity, qHTS titration. Potency, µM (doses to about 45.5 µM), for the others: top-dose activity change, negative = inhibition, usual class: inhibitors. actives 0.21% (n = 410,000). AID 624170
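Enzyme dispensed in phosphate buffer (45 mM, pH 8.2, 0.02% Tween-20), compounds pinned in, then 1 mM L-glutamine solution and the glutamate oxidase–HRP–Amplex Red mix added; fluorescence read immediately and again after 30 min at room temperature.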
GCN5L2 inh: GCN5L2 (KAT2A) acetyltransferase inhibition | Q92830 | GCN5L2 HAT assay, ThioGlo1 CoA-SH fluorescence | Potency, µM (doses to about 58.9 µM), for the others: at the top dose activity change, negative = inhibition, most hits filed as inhibitors | actives 0.21% (n = 390,000)
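ThioGlo1-coupled HAT assay: 20nM GCN5L2, 70uM acetyl-CoA, 75uM H3(1-25) peptide, pH 7.5. Fluorescence read at 340/540nm at start and after 20 min at room temperature.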
rTrxR1 inhibitor: inhibitors of rat thioredoxin reductase 1. Potency, µM (doses to about 114 µM), inactives show top-dose activity change, negative = inhibition, actives largely listed as inhibitors. recombinant rTrxR1, NADPH fluorescence consumption, selenite substrate. actives 1% (n = 390,000). O89049. AID 588453; further: nearly all actives have a fitted effect of over 65% in size
Target sequence (O89049 whole entry, looked up): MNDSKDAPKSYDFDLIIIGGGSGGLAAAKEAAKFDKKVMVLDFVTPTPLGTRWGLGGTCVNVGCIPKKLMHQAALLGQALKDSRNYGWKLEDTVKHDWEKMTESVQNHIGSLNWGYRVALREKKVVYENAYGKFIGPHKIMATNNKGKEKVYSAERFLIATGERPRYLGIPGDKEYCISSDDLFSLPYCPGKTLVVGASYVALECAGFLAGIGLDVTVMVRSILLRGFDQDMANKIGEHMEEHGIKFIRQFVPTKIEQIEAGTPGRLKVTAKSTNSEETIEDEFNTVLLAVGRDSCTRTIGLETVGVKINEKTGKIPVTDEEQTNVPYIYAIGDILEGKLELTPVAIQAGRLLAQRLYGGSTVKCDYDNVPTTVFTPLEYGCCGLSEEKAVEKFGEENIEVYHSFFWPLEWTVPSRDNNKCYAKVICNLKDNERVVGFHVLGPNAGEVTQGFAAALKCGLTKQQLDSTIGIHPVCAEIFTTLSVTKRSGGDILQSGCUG
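Rat TrxR1 (90 nM in the dispensed reagent) was pre-reduced with 400 uM NADPH for 5 min at room temperature, then incubated with compound for 15 min. After 400 uM selenite was added, NADPH fluorescence (Ex 340/Em 450 nm) was followed for 8 min.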
TrxR1 substrate: rat thioredoxin reductase 1 substrate activity. O89049. purified TrxR1 substrate turnover, NADPH consumption readout. Potency, µM (titrated, usually from 114 µM), inactives show at the highest dose activity change, negative = substrate turnover. actives 0.01% (n = 390,000). AID 588456; further: nearly all actives have a fitted effect of over 50% in size
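Rat TrxR1, dispensed at 90 nM, was prereduced with 400 uM NADPH (final) for 5 min at ~22 deg C, then incubated with compound 15 min before 400 uM selenite. A first-read NADPH fluorescence drop versus no-compound background flagged substrates.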
Active calls of the source: *; u = inconclusive; x = not tested or not shown; ! = a repeat was not active; [ ] = remark or other dose. Rows were chosen to be rich in hits. Some 3.8% of all compounds tested hit in one or more screens of this group. The call rests on the fitted dose curve; in most records, active means well fitted curve in the direction sought with a large enough effect; inconclusive means small, poorly fitted or top-dose-only effect, or another doubt; inactive means no such curve, though single readings can be large; an effect the other way counts as inactive or inconclusive. Unless noted, on the % scale 0 is the no-effect control and ±100 the full control effect; potency means the concentration at half of the fitted maximal effect.

SMILES	VDR inhibitor	Sfp inh	GLS inhibitor	GCN5L2 inh	rTrxR1 inhibitor	TrxR1 substrate
COc1ccc(NC(=O)c2cccc(N3C(=O)c4cccc([N+](=O)[O-])c4C3=O)c2)cc1	-29%	8%	5%	-12%	-8%	-9%
COc1ccc(C(=O)N/C(=C/c2ccco2)C(=O)N2CCCCCC2)cc1	-1%	89µM*	-2%	-6%	u	-8%
C=CCOn1c(=O)c(-c2ccc(OC)c(OC)c2)[n+]([O-])c2ccccc21	7%	56µM*	-12%	0%	-32%	-12%
COCCN1CCn2c(nc3cc(NC(=O)c4cccs4)ccc32)C1	-32%	-9%	9%	2%	45µM*	0%
CCC(=O)Nc1cccc(C(=O)/C=C/c2ccc(F)cc2)c1	u	-18%	7%	-1%	-18%	-8%
Cc1ccc2nc(Cl)c(C3CC(c4cccs4)=NN3C(=O)CCCC(=O)O)cc2c1 (stereo not drawn)	4%	-13%	-3%	-10%	6%	4%
O=C(N/C(=C/c1ccccc1F)C(=O)N1CCCCC1)c1ccccc1	-12%	9%	0%	2%	-1%[57.1 µM]	1%[57.1 µM]
NNC(=S)NCc1ccco1	-5%	40µM*	-10%	-5%	-5%[57.1 µM]	7%[57.1 µM]
CC(C)C[C@@H](C(=O)O)N(Cc1cccc(CN([C@@H](CC(C)C)C(=O)O)S(C)(=O)=O)c1)S(C)(=O)=O	1%	6%	5%	0%	-3%	1%
COc1ccc(N=C2C(=O)N3c4c(cccc42)C(C)=CC3(C)C)cc1	50µM*	-8%	8%	3%	-2%	-16%
O=C(Oc1ccccc1C(=O)N1CCOCC1)c1ccccc1	-7%	-2%	15%	2%	-4%	-5%
O=C(CCc1ccc(O)cc1)c1c(O)cc(O)cc1O	-23%	50µM*!	39%	-12%	10µM*	5%[57.1 µM]
CCOC(=O)c1sc(=S)n(C)c1NC(=O)c1ccc(OC)cc1	50µM*	13µM*	0%	u	-21%[57.1 µM]	4%[57.1 µM]
CCOC(Cn1c(SCc2cc(C(C)=O)ccc2OC)nc2ccccc2c1=O)OCC	0%	8%	8%	-1%	9%	-3%
O=C(CSc1ncnc2c1oc1ccccc12)NCc1ccco1	-10%	28µM*	-2%	-2%	u	7%
CN(C)CCC(=O)NCC1OCCc2ccccc21 (stereo not drawn)	-16%	-3%	4%	-22%[0.501 µM]	9%[57.1 µM]	5%[57.1 µM]
COc1ccc(C(=O)CCN2CCN(c3ccccc3OC)CC2)cc1	u	50µM*	-22%	-15%	14µM*	0%
CC1(C)Cc2c(C#N)c(SCC(=O)c3ccccc3)nc(N3CCOCC3)c2CO1	u	14µM*	18%	-9%	-10%	-3%
COc1ccc(CCN(C)CCC(=O)Nc2cc(C)ccc2C)cc1OC	2%	-19%	11%	1.6µM*	-6%[57.1 µM]	2%[57.1 µM]
COc1ccccc1N1CCN(/N=C/c2cccc(O)c2)CC1	-28%	12%	11%	8%	10%	4%
CCCCN(c1ccccc1)S(=O)(=O)c1cccc(C(=O)O)c1	-16%	15%	-9%	-14%	17%[57.1 µM]	4%[57.1 µM]
CC(C)NC(=O)Nc1ccc2c(c1)CC(=O)N([C@@H](C)CO)C[C@H](C)[C@@H](CN(C)C(=O)NC1CCCCC1)O2	89µM*	x	4%	0%	6%	3%
COc1cccc(NC(=O)CN(C)C(C)C(=O)Nc2ccc(S(=O)(=O)N3CCOCC3)cc2)c1 (stereo not drawn)	6%	0%	0%	4%	5%	4%
CCOc1ccc(CNC(=S)N/N=C\c2ccc([N+](=O)[O-])cc2)cc1	-8%	56µM*	13%	-1%	-9%	-2%
Cn1nc([N+](=O)[O-])c(C(C#N)c2ccccn2)c(Cl)c1=O (stereo not drawn)	-6%	-5%	-6%	-10%	2.8µM*	-4%
SMILES	VDR inhibitor	Sfp inh	GLS inhibitor	GCN5L2 inh	rTrxR1 inhibitor	TrxR1 substrate
CC1(OC(=O)C2CCCC2)C(=O)C=C2C=C(c3ccsc3)N(CCCCO)C=C2C1=O (stereo not drawn)	4%	-11%	-3%	3%	12%[57.1 µM]	-8%[57.1 µM]
CCSC1=C(C#N)C(c2ccccc2OC)CC(=O)N1 (stereo not drawn)	-2%	2%	-12%	-3%	-9%	-6%
COc1cccc(NC(=O)CSc2ncnc3c2oc2ccccc23)c1	0%	71µM*	1%	-35%	8%	5%
Cc1ccc(CNC(=O)CCC2CCCN(C(=O)c3ccc4c(c3)OCO4)C2)o1 (stereo not drawn)	-6%	28µM*	0%	0%	71µM*	-4%
CCOc1ccc(OCCN2CCCCC2)cc1	-10%	-17%	-3%	-4%	14%	8%
COc1ccccc1Oc1coc2c(CN(C)C)c(O)ccc2c1=O	9%	24%	-4%	-17%	4%[57.1 µM]	88%[57.1 µM]
Cc1ccc(-n2c(C)c([N+](=O)[O-])c3ccc(O)cc32)cc1	x	18µM*	x	-27%	x	x
CC(C)[C@H](NC(=O)c1ccccc1)C(=O)OCC(=O)c1ccc2c(c1)NC(=O)CO2	-12%	-4%	-2%	2%	7%	8%
N#Cc1cccc(-c2cc(-n3ccnc3)ncn2)c1	u	-3%	x	-3%	x	x
COc1ccc(C2=Nn3c(nnc3-c3ccccc3C)SC2)cc1	x	45µM*	x	x	x	x
CC(C)(C)OC(=O)N1CCCC1C(=O)O (stereo not drawn)	-15%	10%	4%	-28%	0%[57.1 µM]	5%[57.1 µM]
O=[N+]([O-])c1cc(/C=N/N/C(=N/c2ccccn2)c2ccccn2)ccc1O	-11%	12%	0%	1%	4%[57.1 µM]	0%[57.1 µM]
Cn1c2ccc(Br)cc2c2nnc(SCC(=O)O)nc21	-15%	-18%	3%	-20%	10%	-7%
CC(C)N1C(=O)C2C(c3ccccc3O)NC(C)(C(=O)O)C2C1=O (stereo not drawn)	-5%	20µM*	17%	-1%	-12%	-7%
CCc1ccc(C2c3c(-c4ccccc4)n[nH]c3C(=O)N2c2ccc(C(=O)O)cc2)cc1 (stereo not drawn)	u	x	16µM*	-6%	7%	3%
COc1ccc(-c2cn3c(C)c(C(=O)Nc4cccc(C)n4)sc3n2)cc1	-6%	40µM*	3%	-6%	9%[57.1 µM]	2%[57.1 µM]
CC(=O)Nc1ccc(S(=O)(=O)N2CCN3CCCC3C2)cc1 (stereo not drawn)	-7%	19%	1%	-11%	-9%	0%
COc1ccc(CCNC(=O)C2CCN(C(=O)c3ccc(Cl)cc3)CC2)cc1OC	16%	7%	-2%	-8%	9%	-4%
